Results from PubChem BioAssay AID1159580 (chemical genetic matrix, 2015).
Hit rate of the full screen: of about 5,500 compounds, about 2,000 (36%) were called active. Not shown: some 18% with an inconclusive outcome. Rule as the data show it: active = normalized growth mostly below about 0.91 (no sharp cut-off); inconclusive = no clear call, values can overlap the other calls; inactive = mostly above about 0.92. Some of the results follow.

Experiment: chemical genetic growth profiling, strain panel (AID 1159580);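 also: tested at 20 µM; growth read once vehicle control cultures reached saturation at 30 °C; 1 = growth at the plate median or of vehicle wells; lower values mean less growth of the strain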
Details: S. cerevisiae deletion strains, growth OD

Measured: normalized growth

C=C1C(=O)[C@]23[C@H](O)[C@H]1CC[C@H]2[C@@]12CO[C@]3(O)[C@H](O)[C@@H]1C(C)(C)CC[C@@H]2O
inactive: locus YAL021C, strain ccr4, active compounds read low 1.02 | locus YAL026C, strain drs2, active compounds read low 0.99 | locus YAL030W, strain snc1, active compounds read low 1 | locus YBL061C, strain skt5, active compounds read low 0.987 | locus YBR009C, strain hhf1, active compounds read low 0.948 | locus YBR023C, strain chs3, active compounds read low 0.991 | locus YBR171W, strain sec66, active compounds read low 0.999 | locus YBR231C, strain swc5, active compounds read low 1.01 | locus YBR279W, strain paf1, active compounds read low 1 | locus YCL011C, strain gbp2, active compounds read low 0.983 | locus YCL016C, strain dcc1, active compounds read low 0.972 | locus YCL061C, strain MRC1, active compounds read low 1 | locus YCL069W, strain vba3, active compounds read low 0.995 | locus YCR088W, strain abp1, active compounds read low 1 | locus YDL005C, strain med2, active compounds read low 1.01 | locus YDL040C, strain nat1, active compounds read low 0.993 | locus YDR001C, strain nth1, active compounds read low 1 | locus YDR069C, strain doa4, active compounds read low 1.04 | locus YDR137W, strain rgp1, active compounds read low 0.99 | locus YDR159W, strain sac3, active compounds read low 1 | locus YDR195W, strain ref2 1.03 | locus YDR297W, strain sur2, active compounds read low 1 | locus YDR334W, strain swr1, active compounds read low 0.994 | locus YDR335W, strain msn5, active compounds read low 1 | locus YDR392W, strain spt3, active compounds read low 0.883 | locus YEL003W, strain gim4, active compounds read low 0.992 | locus YEL037C, strain rad23, active compounds read low 1 | locus YEL061C, strain CIN8 (second series), active compounds read low 1 | locus YER015W, strain faa2, active compounds read low 0.982 | locus YER016W, strain bim1, active compounds read low 1.01 | locus YER111C, strain swi4, active compounds read low 0.999 | locus YER155C, strain BEM2 (second series), active compounds read low 0.984 | locus YFR010W, strain ubp6, active compounds read low 0.995 | locus YGL167C, strain pmr1, active compounds read low 0.995 | locus YGL173C, strain kem1, active compounds read low 1 | locus YGL227W, strain vid30, active compounds read low 1 | locus YGL240W, strain doc1, active compounds read low 1.02 | locus YGL253W, strain hxk2, active compounds read low 1.02 | locus YHR013C, strain ard1, active compounds read low 1.03 | locus YHR027C, strain rpn1, active compounds read low 0.986 | locus YHR030C, strain SLT2, active compounds read low 1.01 | locus YHR079C, strain IRE1, active compounds read low 0.992 | locus YHR142W, strain chs7, active compounds read low 1.01 | locus YJL092W, strain hpr5, active compounds read low 1.02 | locus YJL095W, strain BCK1 (second series), active compounds read low 0.99 | locus YJL095W, strain BCK1, active compounds read low 0.974 | locus YJL115W, strain asf1, active compounds read low 0.988 | locus YJL129C, strain trk1, active compounds read low 1.03 | locus YJL154C, strain vps35, active compounds read low 1.01 | locus YJL164C, strain tpk1, active compounds read low 0.972 | locus YJL166W, strain qcr8, active compounds read low 1.02 | locus YJL187C, strain SWE1, active compounds read low 1.02 | locus YJR066W, strain TOR1, active compounds read low 0.962 | locus YKL160W, strain elf1, active compounds read low 1.04 | locus YKR026C, strain gcn3, active compounds read low 0.994 | locus YKR091W, strain srl3, active compounds read low 0.995 | locus YLL001W, strain dnm1, active compounds read low 1 | locus YLL026W, active compounds read low 0.992 | locus YLL041C, strain sdh2, active compounds read low 0.991 | locus YLR027C, strain aat2, active compounds read low 1 | locus YLR113W, strain HOG1, active compounds read low 0.94 | locus YLR221C, strain rsa3, active compounds read low 0.975 | locus YLR258W, strain gsy2, active compounds read low 0.994 | locus YLR262C, strain YPT6 (second series), active compounds read low 1.01 | locus YLR320W, strain mms22, active compounds read low 1.01 | locus YLR342W, strain FKS1, active compounds read low 1.01 | locus YLR357W, strain rsc2, active compounds read low 0.999 | locus YLR370C, strain arc18, active compounds read low 0.973 | locus YLR384C, strain iki3, active compounds read low 0.993 | locus YML120C, strain ndi1, active compounds read low 0.982 | locus YMR058W, strain fet3, active compounds read low 1 | locus YMR125W, strain sto1, active compounds read low 1.02 | locus YMR129W, active compounds read low 0.997 | locus YMR205C, strain PFK2, active compounds read low 1.02 | locus YMR231W, strain pep5, active compounds read low 0.994 | locus YNL071W, strain lat1, active compounds read low 1.01 | locus YNL183C, strain NPR1, active compounds read low 0.95 | locus YNL209W, strain ssb2, active compounds read low 0.993 | locus YNL248C, strain rpa49, active compounds read low 1.06 | locus YNL322C, strain KRE1 (second series), active compounds read low 0.994 | locus YNR049C, strain mso1, active compounds read low 0.99 | locus YOR001W, strain rrp6, active compounds read low 0.964 | locus YOR070C, strain gyp1, active compounds read low 0.992 | locus YOR080W, strain dia2, active compounds read low 0.998 | locus YOR083W, strain WHI5, active compounds read low 1.02 | locus YOR106W, strain vam3, active compounds read low 1.02 | locus YOR231W, strain MKK1, active compounds read low 1.02 | locus YOR265W, strain rbl2, active compounds read low 0.984 | locus YOR270C, strain vph1, active compounds read low 1.04 | locus YOR290C, strain snf2, active compounds read low 0.996 | locus YPL051W, strain arl3, active compounds read low 1.04 | locus YPL078C, strain atp4, active compounds read low 1.04 | locus YPL106C, strain sse1, active compounds read low 0.981 | locus YPL240C, strain hsp82, active compounds read low 0.975 | locus YPL256C, strain CLN2, active compounds read low 0.984
